Compound activity from PubChem.
MOR-DOR inv ag: inverse agonists of human mu-delta opioid receptor heterodimerization; cell-based MOR-DOR heterodimer luminescence, inverse agonism; 0.21% of 340,000 active; inhibition, % at 9.3 µM; AID 504357; P35372+P41143; in the data active = inhibition above about 22%, passing the limit was not always enough;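 note: 0% = cells with DMSO and 100% = wells without cells with DMSO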
HTR5A inv ag: inverse agonist of human HTR5A in OPRM1-OPRD1 counter-screen; AID 504634; HTR5A cell line, luminescence, inverse agonism; 0.083% of 340,000 active; inhibition, % at 9.3 µM; P47898; in the data active = inhibition mostly above about 23%, no sharp cut-off; inactive = mostly below about 18%;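 note: 0% = cells with DMSO and 100% = no-cell wells with DMSO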
HTR2A ag: mouse HTR2A agonism via beta-arrestin recruitment; activation, % at 7.6 µM; 0.66% of 360,000 active; CHO-K1 mHTR2A beta-arrestin complementation, luminescence; percent of 30 µM serotonin response; AID 624169; P35363;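 active = activation above a run cutoff, the mean activation of all tested compounds plus 3 SD, cut at about 14% in these data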;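 note: 0% = plate median of compound wells and 100% = 30 µM serotonin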
Target sequence (P35363 whole entry, looked up): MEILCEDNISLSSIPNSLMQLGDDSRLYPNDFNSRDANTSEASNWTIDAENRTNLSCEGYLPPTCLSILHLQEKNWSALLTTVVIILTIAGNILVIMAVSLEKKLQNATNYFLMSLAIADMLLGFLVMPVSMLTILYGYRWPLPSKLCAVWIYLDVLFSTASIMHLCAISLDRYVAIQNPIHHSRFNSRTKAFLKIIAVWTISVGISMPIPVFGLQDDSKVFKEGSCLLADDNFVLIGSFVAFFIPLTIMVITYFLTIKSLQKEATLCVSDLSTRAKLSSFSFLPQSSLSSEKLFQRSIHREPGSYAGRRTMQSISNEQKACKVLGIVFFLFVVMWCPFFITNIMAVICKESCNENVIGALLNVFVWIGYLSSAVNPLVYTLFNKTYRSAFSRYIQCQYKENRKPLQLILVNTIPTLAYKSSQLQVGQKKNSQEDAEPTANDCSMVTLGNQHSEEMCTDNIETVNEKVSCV
OPRM1-OPRD1 ag: agonists of human mu-delta opioid receptor heterodimerization | P35372+P41143 | cells, OPRM1-OPRD1 heterodimerization, luminescence | activation, % at 9.3 µM | 0.3% of 340,000 active; in the data active = activation above about 18%;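 note: 0% = vehicle-treated cells and 100% = reference agonist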
HTR5A ag ctr: counter-screen for OPRM1-OPRD1 agonists: human HTR5A agonism | P47898 | 0.61% of 340,000 active | HTR5A agonist assay, luminescence, cell-based | AID 504692 | activation, % at 9.3 µM; in the data active = activation mostly above about 9.5%, no sharp cut-off; inactive = mostly below about 7.6%;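 note: 0% = cells with vehicle only and 100% = reference agonist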
sPLA2-III inh: Inhibits HGIII-sPLA2 liposome hydrolysis, primary screen. QFRET BODIPY PC-A2 liposome hydrolysis, fluorescence. inhibition, % at 12.2 µM. 0.56% of 370,000 active;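 active = inhibition above mean plus 3 SD of compounds lying within the high and low control bounds, cut at about 19% in these data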;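 note: 0% = median of test compound wells and 100% = no enzyme DMSO wells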
MOR ag counter: OPRM1 agonism in mouse HTR2A counterscreen; activation, % at 9.3 µM; AID 624380; 5.3% of 2,300 active; shares compounds with HTR2A ag; U2OS OPRM1 beta-arrestin PathHunter, luminescence; DMSO 0%, DAMGO 9.3 µM 100%;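 active = mean activation above the mean of DMSO-only wells plus 3 SD, cut at about 0.5% in these data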
HTR2A ag conf: confirmation of mouse HTR2A serotonin receptor agonists; CHO-K1 PathHunter beta-arrestin recruitment, luminescence; DMSO 0%, 30 µM serotonin 100%; activation, % at 7.6 µM; 19% of 2,300 active; shares compounds with HTR2A ag; AID 624381;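 active = mean activation across triplicates above the hit threshold derived in the original primary screen, cut at about 15% in these data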
* hit, by the source's call; x = no result given. Shown are actives, neighbours in structure and some others; about 2.2% of the full set was active somewhere.

SMILES	MOR-DOR inv ag	HTR5A inv ag	HTR2A ag	OPRM1-OPRD1 ag	HTR5A ag ctr	sPLA2-III inh	MOR ag counter	HTR2A ag conf
Cc1c(C(=O)N2CCN(Cc3ccc4c(c3)OCO4)CC2)sc2ncnc(N3CCN(c4ccccc4F)CC3)c12	1.0	-0.1	25.3*	-0.2	0.0	0.5	-0.3	36.1*
CCS(=O)(=O)c1ccc(Sc2nncn2C)c([N+](=O)[O-])c1	-29.5	-5.8	14.5*	5.6	2.1	-2.2	0.0	3.9
COc1ccccc1C(=O)NNC(=S)NC(=O)c1cc(OC)c(OC)c(OC)c1	15.6	5.2	5.0	-3.0	-2.1	7.0	x	x
COc1ccc(S[C@]2(C(=O)N3CCOCC3)CC(=O)N(C(=O)C3CC3)[C@@H]2c2ccc(OC)cc2)cc1	x	x	x	x	x	-4.6	x	x
CC(C)Cc1cc(C(=O)Nc2ccc(F)cc2F)no1	-5.1	-13.0	17.5*	0.9	2.5	-2.3	-0.6	-2.5
COc1cccc(CN2CCCC(C(=O)c3ccc4c(c3)OCO4)C2)c1OC (stereo not given)	1.9	10.2	-2.7	-0.4	-0.3	-2.3	x	x
Cc1[nH]c2ccccc2c1C(=O)c1c(N)[nH]c(C(=O)c2ccc(Br)cc2)c1-c1ccc(Br)cc1	x	x	x	x	x	-4.6	x	x
CCC(C#Cc1ccccc1)N(C)C(N)=NC(=O)/C=C/c1ccccc1 (stereo not given)	x	x	x	x	x	1.5	x	x
CC(C)(N[C@@H](Cc1ccccc1)C(=O)NCC(c1ccccc1)c1ccccc1)C(=O)NC1CCCCC1	x	x	x	x	x	-2.3	x	x
C=CCN1CCc2nc(N)sc2CC1	-1.0	-14.0	50.0*	0.2	3.9	15.5	-0.6	151.1*
O=c1c2cc3cc(Cl)ccc3nc2ncn1CCc1c[nH]c2ccccc12	x	x	x	x	x	-37.0	x	x
N#CC1(NC(=O)CSc2ccccn2)CCCCC1	3.1	-11.5	14.6*	-0.6	-8.2	2.0	-0.6	-3.5
Cc1nn(-c2ccccc2)c(N2CCCC2)c1/C=N/NC(=O)c1cc(-c2ccccc2)nc2ccccc12	-24.4	6.4	-5.1	4.8	-2.5	4.1	x	x
COc1ccc(CC(=O)OCC(=O)NC2CCCCC2)cc1OC	18.9	-5.7	20.4*	-3.6	1.6	-1.4	-0.5	-2.2
Cc1cccc(C)c1NC(=O)C1CCCN1S(=O)(=O)c1cccc2cccnc12 (stereo not given)	x	x	x	x	x	4.1	x	x
COC(=O)[C@H](C(C)C)N1Cc2nnn(CC3CCCCC3)c2-c2cc(F)ccc2S1(=O)=O	x	x	x	x	x	-1.1	x	x
CCCCC(CC)CO (stereo not given)	5.1	-14.3	2.3	-1.0	1.2	1.4	x	x
CN1C(=O)CC(N2CCN(c3ccc(Cl)c(Cl)c3)CC2)C1=O (stereo not given)	19.2	10.0	15.5*	-4.2	-2.7	4.0	-0.1	4.9
COc1cccc(C(=O)COc2ccc3c(C)cc(=O)oc3c2)c1	-5.0	14.7	-7.1	1.0	-4.0	-8.6	x	x
CC(=O)Nc1ccc(NC(=O)COc2ccc(-c3ccc(C#N)cc3)cc2)cc1	-5.3	-1.9	11.2	1.0	0.8	8.0	x	x
CCOc1ccc(CCNC(=O)/C=C/c2ccco2)cc1OCC	13.4	-3.9	18.7*	-1.9	3.1	1.8	-0.5	-4.4
C=CCn1c(SCC(=O)NCC2CCCO2)nc2sc(CC)cc2c1=O (stereo not given)	-2.9	-9.2	16.6*	0.7	3.8	-2.4	0.3	2.2
COc1ccc(NC(=O)CSc2nc3ccccc3c(=O)n2CCCN2CCOCC2)c(OC)c1	-0.8	-11.8	38.9*	0.1	2.6	-3.6	-0.6	12.5
COc1ccc(/C=C2/SC(=S)N(CCCC(=O)N3CCN(C)CC3)C2=O)cc1	1.7	7.1	-5.9	-0.4	-2.8	-18.2	x	x
CCOC(=O)N1CCN(C/C(C)=C/c2ccccc2)CC1	-17.1	-6.5	17.9*	3.2	-3.5	-2.1	-0.7	56.8*
SMILES	MOR-DOR inv ag	HTR5A inv ag	HTR2A ag	OPRM1-OPRD1 ag	HTR5A ag ctr	sPLA2-III inh	MOR ag counter	HTR2A ag conf
Cc1cccc(C(=O)OCC(=O)c2c(N)n(CC(C)C)c(=O)n(C)c2=O)c1[N+](=O)[O-]	-5.5	3.1	16.9*	0.8	-1.2	-17.3	-0.1	-0.6
Cc1ccc2c(c1)C1CS(=O)(=O)N(Cc3ccc(F)cc3)CN1C2 (stereo not given)	x	x	x	x	x	2.1	x	x
NC(=O)c1ccc(/C=N/O)[n+](Cc2ccccc2)c1	7.2	1.2	16.0*	-1.5	-0.3	1.8	-0.6	-2.9
Fc1cccc(Cn2ccc3ccc(-c4ccc5ccn(Cc6cccc(F)c6)c5c4)cc32)c1	x	x	x	x	x	0.6	x	x
O=C(O)CSc1c(-c2cccs2)[nH]c2ccccc12	-18.0	-0.9	16.4*	2.5	0.3	-0.5	0.1	7.6
Nn1c(SCC(=O)Nc2ccc(OCc3ccccc3)cc2)nnc1-c1cc(-c2ccc(F)cc2)n[nH]1	x	x	x	x	x	2.5	x	x
O=C1N2CCCc3cccc(c32)C12Nc1ccccc1S2 (stereo not given)	4.0	17.8	20.9*	-0.8	-8.1	-4.4	-0.5	-5.9
O=C(CN1C(=O)NC2(CCCC2)C1=O)OCc1ccccc1F	13.4	-5.9	0.0	-3.5	2.4	5.0	x	x
CCCn1c(=O)c2[nH]c(-c3ccc(OCC(=O)Nc4ccc(C#N)cc4)cc3)nc2n(CCC)c1=O	8.5	-7.3	15.6*	-1.6	2.1	-4.2	-0.5	-4.0
NC(N)=NC(=O)Cc1c(Cl)cccc1Cl	6.6	6.7	30.0*	-1.2	-1.9	-0.9	-0.7	39.8*
CCc1ccccc1S(=O)(=O)Cc1ccc(C(=O)NCc2ccc3c(c2)OCO3)o1	0.5	14.2	6.0	-0.1	-5.1	-5.6	x	x
CC(=O)OCCC(CC(C)C)NC(=O)[C@H](CC(C)C)NC(=O)OCc1ccccc1 (stereo not given in full)	x	x	x	x	x	5.7	x	x
CCCS(=O)(=O)NC(=O)C1(C)CCN(C(=O)C2(c3ccc(Cl)cc3)CCCC2)C1 (stereo not given)	x	x	16.5*	x	x	5.3	0.0	1.8
OC(c1ccccc1)(c1ccccc1)C1CCN(CCCOc2ccc(C(F)(F)F)cc2)CC1	x	x	x	x	x	-16.2	x	x
CN(C)/N=C1\C(=O)N(CN2CCN(c3ccccc3)CC2)c2ccccc21	0.5	2.7	21.8*	-0.1	5.3	3.2	-0.6	12.1
COC(=O)[C@]12C[C@H](CC(=O)NCCCCc3ccccc3)C(=O)N(Cc3ccco3)C1=C[C@H](C(C)(C)C)O[C@@H]2C	x	x	x	x	x	-18.9	x	x
COC(=O)c1c(N2C(=O)Nc3ccccc3N2O)sc(C)c1C	5.5	2.5	-1.7	-0.9	2.1	-1.7	x	x
CCN(CC(=O)Nc1ccccc1C(F)(F)F)C(=O)CN1C(=O)NC2(CCCCC2)C1=O	4.4	-22.0	17.0*	-0.7	7.3	-0.8	-0.7	-3.6
Cc1cccc(-c2nnc(SCC(=O)Nc3cc(C)on3)n2C)c1	7.9	-7.7	17.8*	-1.4	3.2	1.4	-0.5	-3.5
